According to PubChem BioAssay:
Activity calls are given as the source filed them.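 How the source made its calls, unless noted: active means fluorescence slope higher than the sample average by over 3 SD (cut at about -0.22 in these data, passing the limit was not always enough); inactive means the rest.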

Experiments:
[1] = inhibitors of TNFa-induced NFkB p65 translocation, primary screen, imaging, HUVEC, MLSMR starter and 10KST1 sets (AID 438;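 active means inhibition above 20% together with a positive visual image hit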;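 further: compound added about 3h40 before a 20 min TNFalpha stimulation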;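 on inhibition: signal is the nuclear over cytoplasmic p65 intensity ratio per well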); conditions: HUVEC TNFa-induced p65 nuclear translocation; cell count: measured here: nuclei count (cytotoxicity indicator), at 2.08 µM; inhibition: at 2 µM, stronger effect = higher value, 0% TNFa-plus-vehicle, 100% no-TNFa wells
[2] = reduction of polyQ htt aggregates in cells – imaging, exon1htt(103Q)mCFP cells, high-content imaging, primary screen (AID 483;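 active means visual image review flags a hit and inhibition of aggregation exceeds 20%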;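 further: compound exposure lasted 3 days before fixation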;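 on nuclei count: percent of the per-plate median nuclei count of sample wells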); conditions: exon1htt(103Q)mCFP cell line, aggregate imaging, at 2 µM; inhibition of aggregation: stronger effect = higher value; nuclei count: measured here: cell count, toxicity
[3] = endothelial E-selectin expression blockers – imaging, HUVEC, immunofluorescence, MLSMR starter and 10KST1 sets, primary screen (AID 487;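 active means visually confirmed hit in the image check and inhibition above 20%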;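 on inhibition: signal is fraction of cell area covered by stained E-selectin grains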;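 on nuclei count: 100% = median nuclei count of all wells on the same plate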); conditions: HUVEC TNFalpha-induced E-selectin immunofluorescence imaging, at 2 µM; inhibition: stronger effect = higher value; nuclei count: measured here: cell number, toxicity
[4] = molecular target: Voltage-gated potassium channel subunit beta-2 (Rattus norvegicus) (UniProt P62483); assay: inhibitors of rat Kvbeta2 reductase activity – biochemical, NADPH fluorescence, primary screen (AID 622); conditions: recombinant KvBeta, 4-cyanobenzaldehyde reduction, at 10 µM, stronger effect = higher value;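 further: slope of raw intensity against log time taken from 70 to 1610 s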
[5] = molecular target: Voltage-gated potassium channel subunit beta-2 (Rattus norvegicus) (UniProt P62483); assay: enhancers of rat Kvbeta2 NADPH turnover – biochemical, NADPH fluorescence, primary screen (AID 623;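 active means NADPH fluorescence slope more negative than the mean of all samples by about 3 SD, 99.7% confidence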;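 further: fluorescence intensity change per second fitted from 20 to 320 s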); conditions: Recombinant KvBeta, NADPH fluorescence decrease slope, 10 min; at 10 µM; stronger effect = lower value
[6] = molecular target: Alpha-2C adrenergic receptor (Homo sapiens) (UniProt P18825); assay: compounds altering alpha2C-coupled GIRK flux – cell-based, HEK293 alpha2C/GIRK1/2, thallium flux, primary screen (AID 624;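 active means fluorescence slope after compound addition differing from the mean of all screened samples at 99.7% confidence, in either direction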;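 further: slope of fluorescence ratio to pre-addition baseline per second over 15 to 24 s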); conditions: thallium flux BTC fluorescence, at 10 µM, actives lie on both sides
[7] = blockers of RIG-like receptor reporter activation – cell-based, Sendai virus stimulus, luciferase, 10K MLSCN set, TLR/RLR signaling modifier project, primary screen (AID 602276;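 active means inhibition at or above 50% at 10 µM; inactive means inhibition below 50%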;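 further: firefly luciferase from ISG56 promoter only with Renilla not read in this screen; 0% = Sendai virus plus DMSO and 100% = medium plus DMSO without virus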); conditions: HEK293 RL24 IRF3 luciferase reporter, at 10 µM, stronger effect = higher value
[8] = TLR3 IRF3 reporter activation blockers – cell-based, poly I:C stimulus, luciferase, 10K MLSCN set, primary screen (AID 602277;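 active means inhibition of the reporter signal at or above 50%; inactive means inhibition below 50%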); conditions: HEK293-TLR3 RL24 IRF3 luciferase reporter, at 10 µM, stronger effect = higher value

Alpha-2C adrenergic receptor (Homo sapiens), sequence (P18825 whole entry, looked up): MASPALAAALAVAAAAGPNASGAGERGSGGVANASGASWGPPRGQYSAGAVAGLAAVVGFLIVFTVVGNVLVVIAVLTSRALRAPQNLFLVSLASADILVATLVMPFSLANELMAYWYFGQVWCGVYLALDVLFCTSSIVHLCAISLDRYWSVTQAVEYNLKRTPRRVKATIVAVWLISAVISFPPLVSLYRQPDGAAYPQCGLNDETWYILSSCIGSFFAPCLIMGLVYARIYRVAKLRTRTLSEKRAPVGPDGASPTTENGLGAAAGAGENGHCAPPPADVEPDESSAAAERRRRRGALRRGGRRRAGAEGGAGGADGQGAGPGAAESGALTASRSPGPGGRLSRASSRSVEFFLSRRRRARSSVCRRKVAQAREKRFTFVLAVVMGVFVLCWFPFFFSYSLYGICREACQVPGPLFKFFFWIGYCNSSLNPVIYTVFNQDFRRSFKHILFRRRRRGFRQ
Voltage-gated potassium channel subunit beta-2 (Rattus norvegicus), sequence (P62483 whole entry, looked up): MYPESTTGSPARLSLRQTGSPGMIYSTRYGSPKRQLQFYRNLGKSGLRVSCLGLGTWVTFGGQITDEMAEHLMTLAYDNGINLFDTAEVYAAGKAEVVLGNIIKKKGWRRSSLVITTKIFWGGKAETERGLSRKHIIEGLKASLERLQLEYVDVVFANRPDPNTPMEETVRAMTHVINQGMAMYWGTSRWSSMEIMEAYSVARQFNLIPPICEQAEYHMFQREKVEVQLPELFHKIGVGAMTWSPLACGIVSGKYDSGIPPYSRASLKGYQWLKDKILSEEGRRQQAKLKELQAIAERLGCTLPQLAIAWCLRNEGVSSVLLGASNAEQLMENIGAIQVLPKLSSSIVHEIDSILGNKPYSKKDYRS

SMILES | cell count [1] | inhibition [1] | inhibition of aggregation [2] | nuclei count [2] | inhibition [3] | nuclei count [3] | fluorescence slope [4] | NADPH fluorescence slope [5] | slope [6] | inhibition [7] | inhibition [8]
O=C(Nc1ccc2c(c1)OCO2)c1cccc(Cl)c1 | 407 | 1.4% (inactive) | -14.3% (inactive) | 107% | -22.5% (inactive) | 114% | -0.398 (inactive) | -4.1e-06 (inactive) | 0.0047 (inactive) | -28.3% (inactive) | -70.9% (inactive)
C=CCNC(=O)c1ccc(Cl)cc1Cl | 344 | 1.6% (inactive) | -21.2% (inactive) | 87.7% | -31.6% (inactive) | 91.8% | -0.478 (inactive) | -4.6e-05 (inactive) | 0.00715 (inactive) | 0.0277% (inactive) | 23.8% (inactive)
Cc1cc2c(cc(C(=O)OCC(=O)NCc3cccs3)n2C(C)C)o1 | 379 | 9.9% (inactive) | 7.7% (inactive) | 106% | -156% (inactive) | 95.3% | -0.586 (inactive) | -5.1e-05 (inactive) | 0.00376 (inactive) | 20.7% (inactive) | 77.6% (active)
O=C(OC1CCOC1=O)c1ccc2ccccc2n1 (centres undefined) | 633 | 4.2% (inactive) | -0.9% (inactive) | 100% | 38.1% (inactive) | 76% | -0.324 (inactive) | 2.9e-05 (inactive) | 0.00579 (inactive) | 20.6% (inactive) | 29.1% (inactive)
C=CCSc1nnc(-c2cccnc2)o1 | 566 | 8.2% (inactive) | 13.3% (inactive) | 94.4% | 19.1% (inactive) | 78.2% | -0.539 (inactive) | -5.1e-05 (inactive) | 0.00706 (inactive) | 1.31% (inactive) | -8.9% (inactive)
CCOc1ccc(S(=O)(=O)Nc2cccc(Cl)c2)cc1 | 376 | -2.9% (inactive) | -0.3% (inactive) | 78.4% | -10.2% (inactive) | 81.5% | -0.627 (inactive) | -2.5e-05 (inactive) | 0.00349 (inactive) | 38.8% (inactive) | 34.1% (inactive)
COc1cccc(N(C(=O)c2ccco2)C(C(=O)NC2CCCC2)c2ccc(N(C)C)cc2)c1 (centres undefined) | 582 | -1.6% (inactive) | -38.4% (inactive) | 98.6% | 5.4% (inactive) | 77.9% | -0.44 (inactive) | -0.000142 (inactive) | 0.00648 (inactive) | 6.61% (inactive) | 15.9% (inactive)
COc1ccccc1NC(=O)C1(C)Cc2ccccc2C(=O)O1 (centres undefined) | 640 | 12.4% (inactive) | -26.4% (inactive) | 119% | 46.9% (inactive) | 106% | -0.584 (inactive) | -3.4e-05 (inactive) | 0.00673 (inactive) | -6.71% (inactive) | -2.97% (inactive)
CC(=O)c1cc2c(cc1NC(=O)CN1CCN(C(=O)c3ccco3)CC1)OCO2 | 410 | -6.1% (inactive) | 13.3% (inactive) | 44.6% | -58.5% (inactive) | 113% | -0.548 (inactive) | -3.4e-05 (inactive) | 0.00807 (inactive) | 4.38% (inactive) | 25.7% (inactive)
CCOc1ccc(NCCC(=O)c2ccc3c(c2)OCO3)cc1 | 624 | -5.4% (inactive) | 29.9% (inactive) | 96.9% | 0% (inactive) | 103% | -0.326 (inactive) | 8.4e-06 (inactive) | 0.00304 (inactive) | 2.87% (inactive) | 12.5% (inactive)
COc1ccccc1CC(NC(C)=O)C(=O)NC1CCN(c2nnnn2-c2ccccc2)CC1 (centres undefined) | 761 | -5.5% (inactive) | -29.5% (inactive) | 63.6% | -19.7% (inactive) | 117% | -0.624 (inactive) | 1.1e-06 (inactive) | 0.00623 (inactive) | -1.4% (inactive) | 16.9% (inactive)
CC1CCCC(N2CCN(C(=O)c3ccc(F)cc3)CC2)C1 (centres undefined) | 625 | -1.3% (inactive) | -15.5% (inactive) | 106% | -53.4% (inactive) | 114% | -0.581 (inactive) | -4.9e-05 (inactive) | 0.00721 (inactive) | 2.84% (inactive) | 43.9% (inactive)
Cc1[nH]nc(N=CC2=C(O)CC(C)(C)CC2=O)c1-c1ccc(Cl)cc1 | 344 | 10.1% (inactive) | -7.7% (inactive) | 102% | -27.4% (inactive) | 128% | -0.402 (inactive) | 1.2e-05 (inactive) | 0.00588 (inactive) | 11.6% (inactive) | -25.9% (inactive)
CC(=O)N(c1ccc(Br)cc1)C1C=CS(=O)(=O)C1 (centres undefined) | 476 | 3.9% (inactive) | 25.9% (inactive) | 49.7% | -13.7% (inactive) | 102% | -0.551 (inactive) | -4.3e-05 (inactive) | 0.00701 (inactive) | 13.8% (inactive) | 30% (inactive)
